Data on nine molecules can be found in PubChem BioAssay (Tox21).

Experiment [1] is described as follows: Nuclear factor erythroid 2-related factor 2/antioxidant responsive element (Nrf2/ARE) small molecule agonists: qHTS cell viability counter screen in human keratinocytes (AID 1919968; active = well fitted cell-killing curve with a large enough effect in the repeat runs; also: nearly all actives have a fitted effect of over 55% in size; also: potency is read from the fitted curve at half-maximal effect). The gist of the method:
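Viability counter-screen: KeratinoSens reporter cells, DMSO-delivered compounds, 23 h at 37 C, CellTiter-Fluor fluorescence.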

A short description of experiment [2]: Nuclear factor erythroid 2-related factor 2/antioxidant responsive element (Nrf2/ARE) small molecule agonists: luciferase reporter gene qHTS assay in human keratinocytes (AID 1919969; also: nearly all actives have a fitted effect of over 35% in size). (A reporter such as luciferase makes a cellular process visible.)
Experiment [3] concerns the target Gonadotropin-releasing hormone receptor (Homo sapiens) (UniProt P30968). The experiment can be described thus: Human gonadotropin-releasing hormone receptor (GnRHR) small molecule agonists, calcium flux assay in GnRHR-HEK293 cells (AID 1920063). Also: nearly all actives have a fitted effect of over 35% in size. The gist of the method: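 Tox21-format agonist screen using human GnRHR-expressing HEK293 cells and a fluorescent calcium dye; kinetic 3-min fluorescence reading after compound addition, 15-point concentration series run in triplicate.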
(In general: Calcium flux is commonly read through the fluorescence of an indicator in the cells.)

A short description of experiment [4]: p53 small molecule agonists, cell-based qHTS assay with rat liver microsomes (AID 1963578). The essentials:
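Rat liver microsome activation: microsomes 0.5 mg/mL, NADPH 0.5 mg/mL final; p53RE-bla cells, 16 h 37 C; LiveBLAzer readout, 2 h RT dark.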
On the technique in general: In qHTS, concentration-response curves come from the screen itself.

Experiment [5] in a line: p53 small molecule agonists, cell-based qHTS assay with human liver microsomes: qHTS cell viability counter screen (AID 1963579). Also: nearly all actives have a fitted effect of over 45% in size. Also: potency is read from the fitted curve at half-maximal effect. The gist of the method:
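Luminescent CellTiter-Glo read-out, 30 min at room temperature, gauged cytotoxicity in p53RE-bla cells exposed 16 h at 37 C to DMSO-dissolved compounds with metabolic activation by human liver microsomes and NADPH, each 0.5 mg/mL final.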

Experiment [6] in a line: p53 small molecule agonists, cell-based qHTS assay with rat liver microsomes: qHTS cell viability counter screen (AID 1963580). Also: nearly all actives have a fitted effect of over 45% in size. The gist of the method:
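Viability is assessed in parallel with the p53 reporter read: HCT-116 p53RE-bla cells receive compounds plus rat microsomes and NADPH (0.5 mg/mL final apiece), incubate 16 h at 37 C, and then CellTiter-Glo luminescence is recorded.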

In experiment [7] the target is 5-hydroxytryptamine receptor 2A (Homo sapiens) (UniProt P28223). The experiment can be described thus: 5-hydroxytryptamine receptor 2A (HTR2A) small molecule antagonists, cell-based qHTS assay (AID 1963586). Also: nearly all actives have a fitted effect of over 45% in size. Also: potency is read from the fitted curve at half-maximal effect. The gist of the method:
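Antagonist-mode intracellular calcium assay: DOI (4 nM) added after 5 min compound pre-incubation at room temperature to dye-loaded HTR2A-CHO cells. Fluorescence followed for 3 min, sampled every second.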

Experiment [8] shares this target. The experiment can be described thus: 5-hydroxytryptamine receptor 2A (HTR2A) small molecule agonists, cell-based qHTS assay (AID 1963587). Also: nearly all actives have a fitted effect of over 30% in size. The essentials: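 CHO cells stably expressing human HTR2A, plated 18 h, loaded with calcium dye 1 h at 37 C. Agonist mode: compounds added and intracellular calcium fluorescence recorded kinetically for 2 min at 1 sec intervals.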

The target in experiment [9] is Muscarinic acetylcholine receptor M1 (Homo sapiens) (UniProt P11229). The experiment can be described thus: Cholinergic receptor muscarinic 1 (CHRM1) small molecule antagonists, cell-based qHTS assay (AID 1963588). Also: nearly all actives have a fitted effect of over 40% in size. Also: potency is read from the fitted curve at half-maximal effect. The gist of the method:
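CHRM1-CHO calcium-flux assay, antagonist mode. Cells were seeded 18 h, dye-loaded 1 h at 37 C and given compound for 5 min at RT, then acetylcholine was added at 50nM. FDSS fluorescence was read 3 min; 15 concentrations, three runs.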

Experiment [10] shares this target. The experiment can be described thus: Cholinergic receptor muscarinic 1 (CHRM1) small molecule agonists, cell-based qHTS assay (AID 1963589). Also: nearly all actives have a fitted effect of over 35% in size. The gist of the method:
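Stable CHRM1-CHO cells (human receptor) were incubated 18 h, dye-loaded for 1 h at 37 C and exposed to test compounds for agonist activity, with calcium-dependent fluorescence followed kinetically.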

Experiment [11] addresses Beta-2 adrenergic receptor (Homo sapiens) (UniProt P07550). The experiment can be described thus: Adrenergic beta2 receptor (ADRB2) small molecule antagonists, cell-based qHTS assay (AID 1963592). Also: series mostly up to about 92 µM; nearly all actives have a fitted effect of over 50% in size. The essentials:
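Cells (CHO, stable ADRB2 overexpression) incubated 18-20hr at 37C; compounds added from DMSO; agonist mix (1nM isoproterenol, 100uM IBMX, 25uM Ro-20-1724) added; 0.5hr RT; d2-cAMP and anti-cAMP-cryptate added; 1hr RT; 665/615 nm read.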

Experiment [12] shares this target. The experiment can be described thus: Adrenergic beta2 receptor (ADRB2) small molecule agonists, cell-based qHTS assay (AID 1963593).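 Also: CHO cells stably overexpressing human ADRB2.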 The gist of the method:
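CHO cells stably over-expressing ADRB2 were plated overnight at 37C, then dosed with compounds plus a stimulation mix containing 100uM IBMX and 25uM Ro-20-1724 for 0.5hr at room temperature. cAMP was measured by HTRF competition, 1hr.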

Experiment [13] can be described thus: G protein-coupled receptor (GPCR) small molecule agonists, calcium flux assay: HEK293 wild type cell line counter screen (AID 1920065). The gist of the method: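 In this agonist-mode screen, ATP is the positive control and DMSO the vehicle. Cells grow 18 h before a 1 h dye incubation at 37 C; signal is taken at Ex/Em 480/540 over 3 min.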
Experiment [14] is described as follows: p53 small molecule agonists, cell-based qHTS assay: qHTS cell viability counter screen (AID 1963581). Also: nearly all actives have a fitted effect of over 45% in size. The essentials: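 Compounds are pinned onto HCT-116 p53RE-bla cells and left 16 h at 37 C. Following the reporter FRET read, ATP is quantified by CellTiter-Glo luminescence after 30 min at room temperature.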
The nature of experiment [15]: p53 small molecule agonists, cell-based qHTS assay (AID 1963582; active = well fitted activation curve with a large enough effect in the signal ratio in the repeat runs, not every such curve was filed as active; the % refers to the signal ratio). The gist of the method:
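Agonist activity was scored from beta-lactamase FRET fluorescence in p53RE-bla cells treated 16 h at 37 C with compounds in DMSO, substrate incubation being 2 h at room temperature.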

The nature of experiment [16]: cAMP Responsive Elements (CRE) small molecule agonists, cell-based qHTS assay (AID 1963590). The essentials:
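FRET-based beta-lactamase readout (LiveBLAzer B/G, 2 h RT) quantified CRE activation in HEK 293T CRE-bla cells after 3 h treatment with DMSO-dissolved compounds.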

Experiment [17] in a line: cAMP Responsive Elements (CRE) small molecule antagonists, cell-based qHTS assay (AID 1963591; active = well fitted inhibition curve with a large enough effect in the signal ratio in the repeat runs, not every such curve was filed as active; the % refers to the signal ratio). The essentials: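 qHTS in CRE-bla HEK 293T cells: compound in DMSO, then 0.25 uM NKH477 (final), 3 h at 37 °C/5% CO2; beta-lactamase FRET read-out after 2 h substrate incubation.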
Experiment [18] deals with D(2) dopamine receptor (Homo sapiens) (UniProt P14416). The experiment can be described thus: Dopamine D2 receptor (DRD2) small molecule agonists, cell-based qHTS assay (AID 1963594). Also: nearly all actives have a fitted effect of over 35% in size. Also: potency is read from the fitted curve at half-maximal effect. The essentials: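 HEK293 cells stably expressing human DRD2, pre-treated with PDE inhibitor Ro20-1724 (0.1 mM final) and compound 10 min at room temperature, then stimulated with NKH477 (200nM […]) for 30 min. cAMP read by HTRF (665/620 nm).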
Sequence of D(2) dopamine receptor (Homo sapiens) (P14416 whole entry, looked up): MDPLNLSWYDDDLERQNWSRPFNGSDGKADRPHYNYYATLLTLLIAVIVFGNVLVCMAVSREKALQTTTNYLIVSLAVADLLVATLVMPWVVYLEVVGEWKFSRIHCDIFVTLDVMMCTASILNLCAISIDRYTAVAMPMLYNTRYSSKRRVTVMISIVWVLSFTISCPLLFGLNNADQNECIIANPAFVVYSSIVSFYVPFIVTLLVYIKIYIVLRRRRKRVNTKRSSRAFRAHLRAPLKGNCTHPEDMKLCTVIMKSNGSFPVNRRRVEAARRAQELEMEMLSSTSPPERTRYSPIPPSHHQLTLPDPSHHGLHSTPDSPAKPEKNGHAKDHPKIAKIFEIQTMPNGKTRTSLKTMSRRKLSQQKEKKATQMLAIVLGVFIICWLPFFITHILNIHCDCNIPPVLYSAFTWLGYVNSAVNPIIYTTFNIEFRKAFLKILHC

The target is the same in experiment [19]. The experiment can be described thus: Dopamine D2 receptor (DRD2) small molecule antagonists, cell-based qHTS assay (AID 1963595; active = well fitted inhibition curve with a large enough effect in the signal ratio in the repeat runs, with a control signal flat; the % refers to the signal ratio; also: potency is read from the fitted curve at half-maximal effect). The essentials: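 Antagonist mode in DRD2-HEK293 cells: after compound addition with 0.1 mM Ro20-1724, cells received quinpirole (12 nM) and NKH477 (200 nM) for 30 min at room temperature; HTRF cAMP read after 1 h detection.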

Results filed as inconclusive are left out. Activity calls are given as the source filed them. Unless noted, calls follow the shape of the full dose curve.

Sequence of Beta-2 adrenergic receptor (Homo sapiens) (P07550 whole entry, looked up): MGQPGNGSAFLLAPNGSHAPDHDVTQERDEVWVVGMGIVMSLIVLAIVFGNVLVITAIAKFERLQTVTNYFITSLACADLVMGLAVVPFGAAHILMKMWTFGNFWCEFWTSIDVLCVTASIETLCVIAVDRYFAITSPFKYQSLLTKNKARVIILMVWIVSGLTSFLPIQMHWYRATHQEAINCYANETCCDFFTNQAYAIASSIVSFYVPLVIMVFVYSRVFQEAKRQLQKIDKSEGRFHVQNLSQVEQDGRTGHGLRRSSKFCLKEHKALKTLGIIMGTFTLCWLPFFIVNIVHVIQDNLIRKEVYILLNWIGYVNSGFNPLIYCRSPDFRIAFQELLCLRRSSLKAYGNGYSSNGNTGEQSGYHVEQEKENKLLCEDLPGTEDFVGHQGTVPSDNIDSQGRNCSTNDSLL
Sequence of Gonadotropin-releasing hormone receptor (Homo sapiens) (P30968 whole entry, looked up): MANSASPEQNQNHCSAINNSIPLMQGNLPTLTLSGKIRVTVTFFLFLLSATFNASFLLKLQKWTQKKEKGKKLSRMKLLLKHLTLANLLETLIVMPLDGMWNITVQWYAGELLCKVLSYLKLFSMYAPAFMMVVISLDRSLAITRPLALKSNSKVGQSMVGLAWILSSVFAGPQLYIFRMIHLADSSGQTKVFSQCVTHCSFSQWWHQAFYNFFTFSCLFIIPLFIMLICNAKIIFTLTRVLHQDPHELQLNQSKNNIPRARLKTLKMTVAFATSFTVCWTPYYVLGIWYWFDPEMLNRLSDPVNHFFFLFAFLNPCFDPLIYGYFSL
Sequence of 5-hydroxytryptamine receptor 2A (Homo sapiens) (P28223 whole entry, looked up): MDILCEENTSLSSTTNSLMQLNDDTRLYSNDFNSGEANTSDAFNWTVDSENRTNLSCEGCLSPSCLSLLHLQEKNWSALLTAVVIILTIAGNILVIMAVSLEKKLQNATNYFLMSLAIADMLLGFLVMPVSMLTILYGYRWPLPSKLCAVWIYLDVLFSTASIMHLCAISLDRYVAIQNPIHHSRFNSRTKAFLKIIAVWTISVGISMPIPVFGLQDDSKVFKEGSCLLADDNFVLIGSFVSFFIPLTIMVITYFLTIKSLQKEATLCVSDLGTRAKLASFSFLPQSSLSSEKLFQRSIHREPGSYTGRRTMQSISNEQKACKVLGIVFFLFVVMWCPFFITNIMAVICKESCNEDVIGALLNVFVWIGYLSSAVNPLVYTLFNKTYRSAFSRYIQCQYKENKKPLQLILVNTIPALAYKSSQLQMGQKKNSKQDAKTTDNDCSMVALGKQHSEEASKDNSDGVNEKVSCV
Sequence of Muscarinic acetylcholine receptor M1 (Homo sapiens) (P11229 whole entry, looked up): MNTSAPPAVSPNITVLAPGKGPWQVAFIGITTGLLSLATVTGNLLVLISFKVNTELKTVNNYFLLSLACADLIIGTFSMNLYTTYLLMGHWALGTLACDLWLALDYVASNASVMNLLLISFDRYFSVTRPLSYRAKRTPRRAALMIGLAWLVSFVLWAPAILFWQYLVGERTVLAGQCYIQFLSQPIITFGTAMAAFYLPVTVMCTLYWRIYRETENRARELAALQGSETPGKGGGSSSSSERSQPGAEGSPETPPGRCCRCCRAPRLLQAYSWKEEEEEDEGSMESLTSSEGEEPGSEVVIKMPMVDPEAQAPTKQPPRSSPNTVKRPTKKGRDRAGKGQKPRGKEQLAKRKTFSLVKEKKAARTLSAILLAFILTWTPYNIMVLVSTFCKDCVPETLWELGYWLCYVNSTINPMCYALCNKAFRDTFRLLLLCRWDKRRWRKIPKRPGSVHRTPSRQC

`COc1ccc2cc(S(=O)(=O)N[C@H](CC(=O)N[C@H](Cc3ccc(CN4[C@H](C)CCC[C@@H]4C)cc3)C(=O)N(C)C(C)C)c3ccc4c(c3)OCO4)ccc2c1`: the Potency is 41 µM (active) in experiment [1], 43.3 µM (active) in [5] and 0.794 µM (active) in experiment [9]. Besides, the Potency result in [2], in [3], in experiment [4], in experiment [6], in [7] and in experiment [8] was “inactive” each time. Moreover, the Potency result in [10], in experiment [11] and in experiment [12] was “inactive” throughout.

With `CC(C)NCC(O)COc1ccc(CC(N)=O)cc1` (stereo not drawn), the Potency entry in [1], in [2], in [3], in experiment [13], in [14] and in experiment [15] was “inactive” each time. The Potency result in experiment [16], in [17], in experiment [18] and in experiment [19] was “inactive” in each case.

As to `Clc1sc(Cl)c(Cl)c1Cl`, the Potency entry in [1], in experiment [2], in [3], in [13], in experiment [5] and in [6] was “inactive” each time. Further, the Potency entry in experiment [14], in experiment [7], in [8], in experiment [9], in experiment [10] and in experiment [16] was “inactive” in each case. The Potency entry in [17], in experiment [11], in [12] and in [19] was “inactive” throughout.

As for `CC[C@H](C)C(=O)O[C@H]1C[C@H](O)C=C2C=C[C@H](C)[C@H](CC[C@@H](O)C[C@@H](O)CC(=O)O)[C@H]21`, the Potency result in [1], in experiment [2], in experiment [3], in [13], in experiment [5] and in experiment [6] was “inactive” in each case. The Potency result in experiment [14], in experiment [16], in experiment [11], in experiment [12] and in experiment [19] was “inactive” throughout. Besides, the Potency in experiment [18] was 61.1 µM (active).

For the molecule `Nc1nc(F)nc2c1ncn2[C@@H]1O[C@H](CO)[C@@H](O)[C@@H]1O`, the Potency entry in experiment [1], in experiment [2], in experiment [3], in [4], in experiment [5] and in experiment [6] was “inactive” each time. Moreover, the Potency result in [14], in [16], in [17], in experiment [11], in [18] and in experiment [19] was “inactive” in each case.

As for `O=c1c2ccccc2oc2ccccc12`, the Potency result in [1], in experiment [2], in [3], in experiment [13], in experiment [5] and in experiment [6] was “inactive” each time. The Potency entry in [14], in [7], in experiment [8], in [9], in experiment [10] and in experiment [16] was “inactive” each time. The Potency entry in experiment [17], in experiment [12], in experiment [18] and in experiment [19] was “inactive” each time.

As to `CC(C)(C)C(=O)CCc1ccc(Cl)cc1`, the Potency result in experiment [1], in experiment [2], in experiment [3], in experiment [13], in [5] and in [6] was “inactive” throughout. Moreover, the Potency entry in experiment [14], in experiment [7], in [8], in experiment [9], in experiment [10] and in [16] was “inactive” throughout. Besides, the Potency entry in [11], in experiment [12], in experiment [18] and in experiment [19] was “inactive” each time.

Regarding `OCCC1CCCCN1` (stereo not drawn), the Potency result in [1], in [2], in experiment [3], in experiment [13], in [5] and in experiment [6] was “inactive” each time. For the same molecule, the Potency result in experiment [14], in experiment [7], in experiment [8], in [9], in [10] and in experiment [16] was “inactive” throughout. In addition, the Potency entry in experiment [17], in experiment [11], in experiment [18] and in experiment [19] was “inactive” throughout.

Regarding `CCC(=O)c1ccc2c(c1)N(CCCN(C)C)c1ccccc1S2`, the Potency entry in experiment [1], in experiment [2], in experiment [3], in [13], in experiment [5] and in [6] was “inactive” throughout. Moreover, the Potency result in [10], in [16], in experiment [17], in experiment [11] and in experiment [18] was “inactive” in each case. In addition, the Potency in experiment [7] was 0.13 µM (active); in experiment [19] it was 0.531 µM (active).
